Measurements as given in paper PMC7862700, “An all-to-all approach to the identification of sequence-specific readers for epigenetic DNA modifications on cytosine”.

Tests used:
Test in all cases: DAPPL (digital affinity profiling via proximity ligation, sequencing); 10 mM Tris-HCl pH 7.5, 50 mM NaCl, 1 mM DTT, 4% glycerol, room temperature, 30 min; GST-TFs on glutathione beads, 16-mer random dsDNA library, 0.1% formaldehyde crosslink after washing; high values mean tight binding
FLI1 = biological target: T1, FLI1 (Homo sapiens, UniProt Q01543 1-452); settings: protein: recombinant; tags: N-terminal GST; dsDNA, one strand shown
T1 sequence: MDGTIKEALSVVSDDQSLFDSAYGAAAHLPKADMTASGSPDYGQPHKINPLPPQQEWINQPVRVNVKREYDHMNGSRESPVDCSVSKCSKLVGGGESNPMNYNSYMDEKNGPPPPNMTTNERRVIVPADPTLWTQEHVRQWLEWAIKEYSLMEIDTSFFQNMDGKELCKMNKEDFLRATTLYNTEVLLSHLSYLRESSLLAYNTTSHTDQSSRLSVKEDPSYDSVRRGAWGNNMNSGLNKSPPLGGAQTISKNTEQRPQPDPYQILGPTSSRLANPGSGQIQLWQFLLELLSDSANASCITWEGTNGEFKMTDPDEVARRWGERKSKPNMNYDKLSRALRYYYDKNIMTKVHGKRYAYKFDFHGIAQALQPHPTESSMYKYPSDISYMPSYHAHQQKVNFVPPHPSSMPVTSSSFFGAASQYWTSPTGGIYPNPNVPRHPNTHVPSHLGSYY
In short: (§1)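 GST fusions of human transcription factors were expressed in yeast and captured with glutathione beads. Once given DNA barcodes and pooled alongside a tag-only sample, they were incubated for 30 min at room temperature with 200 nmole of a random double-stranded 16-mer DNA library in Tris/NaCl/DTT/glycerol buffer, then washed, crosslinked (0.1% formaldehyde), proximity-ligated, PCR-amplified and sequenced on an Illumina NextSeq500. The binding signal of each hexamer is its read frequency for a factor divided by its frequency for the tag-only sample.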

ELK1 = biological target: T2, ELK1 (Homo sapiens, UniProt P19419 1-428); settings: protein: recombinant; tags: N-terminal GST; dsDNA, one strand shown
T2 sequence: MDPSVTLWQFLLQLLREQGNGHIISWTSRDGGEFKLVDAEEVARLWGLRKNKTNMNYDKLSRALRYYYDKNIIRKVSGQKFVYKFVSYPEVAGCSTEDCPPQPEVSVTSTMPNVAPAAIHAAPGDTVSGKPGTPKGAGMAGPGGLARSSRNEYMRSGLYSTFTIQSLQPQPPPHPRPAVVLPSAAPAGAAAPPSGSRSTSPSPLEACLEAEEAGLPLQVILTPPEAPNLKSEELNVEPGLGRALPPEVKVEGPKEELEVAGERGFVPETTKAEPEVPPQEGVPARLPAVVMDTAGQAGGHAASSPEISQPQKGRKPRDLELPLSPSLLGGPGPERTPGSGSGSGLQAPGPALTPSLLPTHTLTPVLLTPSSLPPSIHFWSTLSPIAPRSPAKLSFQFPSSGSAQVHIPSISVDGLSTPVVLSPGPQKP
In short: as §1

GABPA = biological target: T3, GABPA (Homo sapiens, UniProt Q06546 1-454); settings: protein: recombinant; tags: N-terminal GST; dsDNA, one strand shown
T3 sequence: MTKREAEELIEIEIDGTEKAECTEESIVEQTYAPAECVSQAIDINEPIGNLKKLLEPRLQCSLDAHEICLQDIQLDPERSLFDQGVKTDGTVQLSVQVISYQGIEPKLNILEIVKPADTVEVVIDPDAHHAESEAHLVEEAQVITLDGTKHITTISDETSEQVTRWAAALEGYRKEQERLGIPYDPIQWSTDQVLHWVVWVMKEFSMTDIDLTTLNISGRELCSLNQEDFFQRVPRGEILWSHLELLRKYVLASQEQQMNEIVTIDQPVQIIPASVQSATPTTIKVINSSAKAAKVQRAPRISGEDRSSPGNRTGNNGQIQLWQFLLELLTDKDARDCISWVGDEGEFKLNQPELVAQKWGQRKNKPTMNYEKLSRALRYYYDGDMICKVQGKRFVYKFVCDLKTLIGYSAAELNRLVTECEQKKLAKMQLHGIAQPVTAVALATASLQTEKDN
In short: as §1

ERG = biological target: T4, ERG (Homo sapiens, UniProt P11308 1-479); settings: protein: recombinant; tags: N-terminal GST; dsDNA, one strand shown
T4 sequence: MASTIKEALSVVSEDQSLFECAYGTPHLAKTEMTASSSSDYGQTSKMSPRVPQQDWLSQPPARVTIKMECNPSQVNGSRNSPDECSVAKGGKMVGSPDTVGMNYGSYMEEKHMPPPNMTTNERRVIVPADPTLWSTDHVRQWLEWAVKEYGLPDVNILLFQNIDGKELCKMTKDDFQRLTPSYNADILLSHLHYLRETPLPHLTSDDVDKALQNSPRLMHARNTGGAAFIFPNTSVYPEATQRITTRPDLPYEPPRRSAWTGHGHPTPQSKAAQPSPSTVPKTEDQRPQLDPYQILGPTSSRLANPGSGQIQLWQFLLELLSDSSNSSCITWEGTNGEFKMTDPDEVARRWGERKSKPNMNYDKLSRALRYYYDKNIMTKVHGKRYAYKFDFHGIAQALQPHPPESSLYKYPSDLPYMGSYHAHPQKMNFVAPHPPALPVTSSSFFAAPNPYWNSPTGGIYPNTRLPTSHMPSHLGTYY
In short: as §1

ELF1 = ELF1 (Homo sapiens, UniProt P32519 1-619); settings: protein: recombinant; tags: N-terminal GST; dsDNA, one strand shown
Sequence of ELF1 (P32519 whole entry): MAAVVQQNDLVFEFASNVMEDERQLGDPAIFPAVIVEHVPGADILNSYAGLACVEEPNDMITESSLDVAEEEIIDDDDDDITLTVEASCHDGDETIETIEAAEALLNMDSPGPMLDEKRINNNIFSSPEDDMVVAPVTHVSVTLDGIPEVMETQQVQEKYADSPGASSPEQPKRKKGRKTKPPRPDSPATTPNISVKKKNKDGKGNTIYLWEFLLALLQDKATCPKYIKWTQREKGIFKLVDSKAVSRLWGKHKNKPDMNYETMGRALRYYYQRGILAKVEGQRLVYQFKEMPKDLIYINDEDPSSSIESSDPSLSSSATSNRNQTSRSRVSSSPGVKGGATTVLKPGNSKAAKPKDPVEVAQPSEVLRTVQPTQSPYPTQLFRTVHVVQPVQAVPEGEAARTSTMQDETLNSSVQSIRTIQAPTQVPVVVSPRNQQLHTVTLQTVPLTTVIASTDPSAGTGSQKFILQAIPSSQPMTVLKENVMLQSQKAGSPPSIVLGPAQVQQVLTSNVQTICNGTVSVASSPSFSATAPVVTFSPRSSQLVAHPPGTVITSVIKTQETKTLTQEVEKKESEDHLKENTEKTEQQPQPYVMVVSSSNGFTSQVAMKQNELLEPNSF
In short: as §1

EHF = biological target: T5, EHF (Homo sapiens, UniProt Q9NZC4 1-300); settings: protein: recombinant; tags: N-terminal GST; dsDNA, one strand shown
T5 sequence: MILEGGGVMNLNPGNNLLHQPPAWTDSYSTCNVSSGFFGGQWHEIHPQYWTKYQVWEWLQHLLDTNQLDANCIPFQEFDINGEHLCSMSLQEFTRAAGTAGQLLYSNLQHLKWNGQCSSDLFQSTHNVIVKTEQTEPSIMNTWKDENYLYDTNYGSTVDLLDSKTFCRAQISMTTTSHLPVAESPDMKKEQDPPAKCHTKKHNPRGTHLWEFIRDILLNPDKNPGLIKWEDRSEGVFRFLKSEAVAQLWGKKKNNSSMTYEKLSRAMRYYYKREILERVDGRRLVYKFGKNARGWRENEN
In short: as §1

SPI1 = SPI1 (Homo sapiens, UniProt P17947 1-270); settings: protein: recombinant; tags: N-terminal GST; dsDNA, one strand shown
In short: as §1

SPIB = SPIB (Homo sapiens, UniProt Q01892 1-262); settings: protein: recombinant; tags: N-terminal GST; dsDNA, one strand shown
Sequence of SPIB (Q01892 whole entry): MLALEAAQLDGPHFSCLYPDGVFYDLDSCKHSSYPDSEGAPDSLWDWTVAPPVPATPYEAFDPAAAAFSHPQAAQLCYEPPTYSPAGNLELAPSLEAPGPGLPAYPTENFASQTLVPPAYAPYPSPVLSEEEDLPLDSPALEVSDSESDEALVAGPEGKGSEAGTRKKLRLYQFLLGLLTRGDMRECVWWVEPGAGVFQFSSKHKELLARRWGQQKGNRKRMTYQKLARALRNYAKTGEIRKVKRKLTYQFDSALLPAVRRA
In short: as §1

ELK3 = biological target: T6, ELK3 (Homo sapiens, UniProt P41970 1-407); settings: protein: recombinant; tags: N-terminal GST; dsDNA, one strand shown
T6 sequence: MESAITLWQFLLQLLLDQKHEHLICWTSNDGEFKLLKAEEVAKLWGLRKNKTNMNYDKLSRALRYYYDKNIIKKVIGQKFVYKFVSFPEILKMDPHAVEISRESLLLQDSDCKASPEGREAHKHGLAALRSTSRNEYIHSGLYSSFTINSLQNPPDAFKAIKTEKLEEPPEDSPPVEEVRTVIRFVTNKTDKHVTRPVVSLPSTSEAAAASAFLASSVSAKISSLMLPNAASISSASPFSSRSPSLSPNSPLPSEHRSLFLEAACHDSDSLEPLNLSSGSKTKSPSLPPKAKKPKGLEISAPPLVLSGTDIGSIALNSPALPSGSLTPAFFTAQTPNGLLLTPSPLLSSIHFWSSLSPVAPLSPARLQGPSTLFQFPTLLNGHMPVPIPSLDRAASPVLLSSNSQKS
In short: as §1

FEV = biological target: T7, FEV (Homo sapiens, UniProt Q99581 1-238); settings: protein: recombinant; tags: N-terminal GST; dsDNA, one strand shown
T7 sequence: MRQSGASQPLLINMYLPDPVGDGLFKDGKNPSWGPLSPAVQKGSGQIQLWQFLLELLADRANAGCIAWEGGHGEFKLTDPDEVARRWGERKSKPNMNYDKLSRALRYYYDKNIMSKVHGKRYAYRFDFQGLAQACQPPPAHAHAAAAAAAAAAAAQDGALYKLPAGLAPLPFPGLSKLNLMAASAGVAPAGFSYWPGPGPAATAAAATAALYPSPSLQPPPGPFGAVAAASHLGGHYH
In short: as §1

ETV5 = ETV5 (Homo sapiens, UniProt P41161 1-510); settings: protein: recombinant; tags: N-terminal GST; dsDNA, one strand shown
Sequence of ETV5 (P41161 whole entry): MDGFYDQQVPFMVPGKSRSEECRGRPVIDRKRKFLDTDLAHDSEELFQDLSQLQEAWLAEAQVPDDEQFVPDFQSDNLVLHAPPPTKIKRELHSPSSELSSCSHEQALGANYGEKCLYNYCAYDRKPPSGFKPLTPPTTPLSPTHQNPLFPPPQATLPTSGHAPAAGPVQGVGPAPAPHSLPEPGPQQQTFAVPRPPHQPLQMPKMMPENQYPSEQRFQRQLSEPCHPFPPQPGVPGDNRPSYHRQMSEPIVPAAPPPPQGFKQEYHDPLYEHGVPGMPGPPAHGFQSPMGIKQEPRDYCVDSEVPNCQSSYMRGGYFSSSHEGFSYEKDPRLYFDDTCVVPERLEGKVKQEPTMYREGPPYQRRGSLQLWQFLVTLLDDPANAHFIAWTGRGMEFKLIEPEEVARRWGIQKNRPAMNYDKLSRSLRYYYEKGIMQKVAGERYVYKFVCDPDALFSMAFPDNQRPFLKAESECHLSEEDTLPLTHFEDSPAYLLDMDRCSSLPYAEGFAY
In short: as §1

HSF1 = HSF1 (Homo sapiens, UniProt Q00613 1-529); settings: protein: recombinant; tags: N-terminal GST; chain copies: 3; dsDNA, one strand shown
Sequence of HSF1 (Q00613 whole entry): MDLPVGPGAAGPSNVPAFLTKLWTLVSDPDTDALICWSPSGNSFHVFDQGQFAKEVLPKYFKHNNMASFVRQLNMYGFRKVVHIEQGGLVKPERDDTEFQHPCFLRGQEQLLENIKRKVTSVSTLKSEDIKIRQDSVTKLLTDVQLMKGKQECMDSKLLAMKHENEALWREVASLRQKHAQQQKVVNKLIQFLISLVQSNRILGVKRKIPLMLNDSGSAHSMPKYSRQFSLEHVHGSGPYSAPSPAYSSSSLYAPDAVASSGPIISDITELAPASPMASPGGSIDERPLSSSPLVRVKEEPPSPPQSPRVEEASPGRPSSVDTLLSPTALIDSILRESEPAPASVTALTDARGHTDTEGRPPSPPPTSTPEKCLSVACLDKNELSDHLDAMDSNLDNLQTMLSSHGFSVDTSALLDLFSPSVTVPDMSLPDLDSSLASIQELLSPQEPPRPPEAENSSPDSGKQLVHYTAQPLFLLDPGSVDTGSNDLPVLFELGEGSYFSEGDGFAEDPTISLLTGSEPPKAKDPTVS
In short: as §1

SPIC = biological target: T8, SPIC (Homo sapiens, UniProt Q8N5J4 1-248); settings: protein: recombinant; tags: N-terminal GST; dsDNA, one strand shown
T8 sequence: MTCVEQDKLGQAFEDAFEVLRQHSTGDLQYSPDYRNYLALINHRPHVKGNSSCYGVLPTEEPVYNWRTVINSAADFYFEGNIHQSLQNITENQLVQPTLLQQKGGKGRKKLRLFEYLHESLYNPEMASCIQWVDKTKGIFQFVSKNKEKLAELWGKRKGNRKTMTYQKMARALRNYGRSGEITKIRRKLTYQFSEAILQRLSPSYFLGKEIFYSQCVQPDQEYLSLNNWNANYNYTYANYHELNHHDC
In short: as §1

ELF4 = ELF4 (Homo sapiens, UniProt Q99607 1-663); settings: protein: recombinant; tags: N-terminal GST; dsDNA, one strand shown
Sequence of ELF4 (Q99607 whole entry): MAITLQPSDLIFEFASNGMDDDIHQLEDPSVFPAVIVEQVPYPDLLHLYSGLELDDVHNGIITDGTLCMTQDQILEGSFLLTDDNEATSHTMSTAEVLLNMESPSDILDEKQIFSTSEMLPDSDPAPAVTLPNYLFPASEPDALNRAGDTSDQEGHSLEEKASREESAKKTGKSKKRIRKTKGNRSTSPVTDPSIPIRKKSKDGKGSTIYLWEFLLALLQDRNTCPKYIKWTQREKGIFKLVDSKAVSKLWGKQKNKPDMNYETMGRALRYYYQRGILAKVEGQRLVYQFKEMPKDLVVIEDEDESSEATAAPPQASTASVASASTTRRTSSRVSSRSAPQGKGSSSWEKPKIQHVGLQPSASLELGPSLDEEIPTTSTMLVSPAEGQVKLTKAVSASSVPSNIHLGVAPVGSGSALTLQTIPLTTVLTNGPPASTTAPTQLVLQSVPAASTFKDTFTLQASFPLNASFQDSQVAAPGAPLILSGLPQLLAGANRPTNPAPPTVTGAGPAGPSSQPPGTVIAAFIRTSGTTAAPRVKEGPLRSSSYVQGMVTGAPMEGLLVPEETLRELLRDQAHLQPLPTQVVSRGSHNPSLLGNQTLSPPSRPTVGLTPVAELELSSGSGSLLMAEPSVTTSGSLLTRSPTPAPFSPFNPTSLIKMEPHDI
In short: as §1

ELK4 = biological target: T9, ELK4 (Homo sapiens, UniProt P28324-2 1-405); settings: protein: recombinant; tags: N-terminal GST; dsDNA, one strand shown
T9 sequence: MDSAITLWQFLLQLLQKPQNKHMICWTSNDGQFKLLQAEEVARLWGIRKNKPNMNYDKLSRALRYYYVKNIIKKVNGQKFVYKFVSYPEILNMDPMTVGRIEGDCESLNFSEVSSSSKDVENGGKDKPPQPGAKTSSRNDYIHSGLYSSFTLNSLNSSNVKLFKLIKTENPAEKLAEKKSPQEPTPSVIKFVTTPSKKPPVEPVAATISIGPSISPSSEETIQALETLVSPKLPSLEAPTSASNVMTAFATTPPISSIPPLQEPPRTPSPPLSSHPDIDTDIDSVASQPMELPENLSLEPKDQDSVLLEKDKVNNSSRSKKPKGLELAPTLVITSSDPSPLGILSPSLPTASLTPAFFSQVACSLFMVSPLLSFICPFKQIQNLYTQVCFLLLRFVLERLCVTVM
In short: as §1

ETV2 = biological target: T10, ETV2 (Homo sapiens, UniProt O00321 1-342); settings: protein: recombinant; tags: N-terminal GST; dsDNA, one strand shown
T10 sequence: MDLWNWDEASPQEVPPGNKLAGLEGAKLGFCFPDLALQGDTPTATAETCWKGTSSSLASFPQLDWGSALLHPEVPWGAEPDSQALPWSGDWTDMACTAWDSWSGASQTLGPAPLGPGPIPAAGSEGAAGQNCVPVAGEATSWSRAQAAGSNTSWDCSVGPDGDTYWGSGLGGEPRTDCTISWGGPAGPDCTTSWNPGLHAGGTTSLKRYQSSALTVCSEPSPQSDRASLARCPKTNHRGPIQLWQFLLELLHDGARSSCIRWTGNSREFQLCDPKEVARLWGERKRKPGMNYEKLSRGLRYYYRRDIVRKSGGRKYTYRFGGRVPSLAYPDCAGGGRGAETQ
In short: as §1

ELF3 = biological target: T11, ELF3 (Homo sapiens, UniProt P78545 1-371); settings: protein: recombinant; tags: N-terminal GST; dsDNA, one strand shown
T11 sequence: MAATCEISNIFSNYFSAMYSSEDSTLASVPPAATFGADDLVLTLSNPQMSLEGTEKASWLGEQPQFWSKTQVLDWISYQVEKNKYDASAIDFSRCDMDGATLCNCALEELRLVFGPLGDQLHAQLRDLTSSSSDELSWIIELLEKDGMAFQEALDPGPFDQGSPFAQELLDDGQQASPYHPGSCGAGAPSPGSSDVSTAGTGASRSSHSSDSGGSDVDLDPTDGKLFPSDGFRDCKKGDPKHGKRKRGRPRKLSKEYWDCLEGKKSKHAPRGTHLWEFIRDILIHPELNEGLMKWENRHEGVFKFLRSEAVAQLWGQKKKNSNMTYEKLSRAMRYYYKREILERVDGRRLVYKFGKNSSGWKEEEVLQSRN
In short: as §1

CRX = CRX (Homo sapiens, UniProt O43186 1-299); settings: protein: recombinant; tags: N-terminal GST; dsDNA, one strand shown
Sequence of CRX (O43186 whole entry): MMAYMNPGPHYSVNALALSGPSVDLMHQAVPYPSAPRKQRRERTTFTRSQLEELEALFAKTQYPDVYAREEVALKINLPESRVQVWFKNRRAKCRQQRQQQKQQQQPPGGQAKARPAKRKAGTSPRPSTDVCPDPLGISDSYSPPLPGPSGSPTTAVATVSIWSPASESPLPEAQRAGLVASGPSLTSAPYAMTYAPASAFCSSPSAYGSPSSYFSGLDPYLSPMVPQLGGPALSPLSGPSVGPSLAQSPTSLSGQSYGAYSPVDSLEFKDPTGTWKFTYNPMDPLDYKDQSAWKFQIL
In short: as §1

ETV1 = ETV1 (Homo sapiens, UniProt P50549 1-477); settings: protein: recombinant; tags: N-terminal GST; dsDNA, one strand shown
Sequence of ETV1 (P50549 whole entry): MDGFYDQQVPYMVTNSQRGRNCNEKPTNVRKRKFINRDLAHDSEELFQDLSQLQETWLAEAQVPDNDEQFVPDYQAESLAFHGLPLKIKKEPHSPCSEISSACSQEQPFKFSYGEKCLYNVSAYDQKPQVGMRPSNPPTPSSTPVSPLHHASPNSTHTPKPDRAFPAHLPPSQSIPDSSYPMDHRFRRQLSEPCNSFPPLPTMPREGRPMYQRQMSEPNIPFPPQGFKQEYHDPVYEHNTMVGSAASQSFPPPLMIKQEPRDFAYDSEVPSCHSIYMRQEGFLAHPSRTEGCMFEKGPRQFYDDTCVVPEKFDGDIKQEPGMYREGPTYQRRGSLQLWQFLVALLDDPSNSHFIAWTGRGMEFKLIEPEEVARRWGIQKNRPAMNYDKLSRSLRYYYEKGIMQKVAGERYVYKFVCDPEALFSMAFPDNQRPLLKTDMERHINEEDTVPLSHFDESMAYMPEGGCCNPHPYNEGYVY
In short: as §1

CGATGG
binding signal (FLI1): 1.36 fold enrichment (6-mer frequency, TF over GST control)
binding signal (ELK1): 1.4 fold enrichment (6-mer frequency, TF over GST control)
binding signal (GABPA): 1.36 fold enrichment (6-mer frequency, TF over GST control)
binding signal (ERG): 1.34 fold enrichment (6-mer frequency, TF over GST control)
binding signal (ELF1): 1.32 fold enrichment (6-mer frequency, TF over GST control)
binding signal (EHF): 1.24 fold enrichment (6-mer frequency, TF over GST control)
binding signal (SPI1): 1.41 fold enrichment (6-mer frequency, TF over GST control)
binding signal (SPIB): 1.58 fold enrichment (6-mer frequency, TF over GST control)
binding signal (ELK3): 1.4 fold enrichment (6-mer frequency, TF over GST control)
binding signal (FEV): 1.23 fold enrichment (6-mer frequency, TF over GST control)
binding signal (ETV5): 1.28 fold enrichment (6-mer frequency, TF over GST control)
binding signal (HSF1): 1.36 fold enrichment (6-mer frequency, TF over GST control)
binding signal (SPIC): 1.31 fold enrichment (6-mer frequency, TF over GST control)
binding signal (ELF4): 1.36 fold enrichment (6-mer frequency, TF over GST control)
binding signal (ELK4): 1.46 fold enrichment (6-mer frequency, TF over GST control)
binding signal (ETV2): 1.34 fold enrichment (6-mer frequency, TF over GST control)
binding signal (ELF3): 1.15 fold enrichment (6-mer frequency, TF over GST control)
binding signal (CRX): 1.14 fold enrichment (6-mer frequency, TF over GST control)
binding signal (ETV1): 1.41 fold enrichment (6-mer frequency, TF over GST control)
